Consider 36 compounds from PubChem BioAssay (EPA / NIEHS).

Molecules are shown by their SMILES. Values joined by “and” are separate entries in the source; they are usually repeats but may differ in a detail not shown here. Equal entries are not always repeated. Active and inactive are the calls of the source. The calls were made as follows: active = hit-call score of the fitted dose curve at least 0.9, where 1 is the maximum; inactive = score below 0.9.

Read-out in the experiment: Interleukin-8 (IL8), CXCL8 (gene 3576)
Put plainly: BSK_MyoF_IL8: BioMAP Diversity Plus: MyoF Assay for Interleukin-8 (IL8) Biomarker Activity (AID 2284261). Particulars: primary human lung fibroblasts. The method, then:
BSK_MyoF is a cell-based, multiplexed-readout assay that uses lung fibroblasts, […], with measurements taken at 24 hours after chemical dosing in a microplate: 96-well plate.BSK_MyoF_IL8 is an assay component measured in the BSK_MyoF assay. It measures IL-8 antibody related to regulation of gene expression using ELISA technology.Data from the assay component BSK_MyoF_IL8 was analyzed at the endpoint, BSK_MyoF_IL8, in the positive analysis fitting direction relative to DMSO as the negative control and baseline of activity. Using a type of binding reporter, gain or loss-of-signal activity can be used to understand protein changes. To generalize the intended target to other relatable targets, this assay endpoint is annotated to the 'cytokine' intended target family, where the subfamily is 'interleukins'.
The levels of cell surface (or secreted, indicated by the prefix "s") biomarker endpoints were measured by ELISA. Overt cytotoxicity to cells in confluent adherent cultures (all systems other than the BT system) was assessed by measuring total protein levels using sulforhodamine B (SRB) staining in parallel cultures at the time of biomarker measurements, indicated as SRB endpoints. For proliferation assays for adherent cell types, individual cell types are cultured at sub-confluence and relative cell numbers quantified by SRB staining at time points optimized for each system (48 h: 3C and CASM3C systems; 72 h: BT and HDF3CGF systems; 96 h: SAg system). SRB was performed by staining cells with 0.1% SRB after fixation with 10% TCA and reading wells at 560 nm.Viability and proliferation of PBMC (T cells) was quantified by Alamar Blue reduction for the SAg and BT systems. For PBMC viability (referred to as PBMC Cytotoxicity within the assay endpoint names), cells were plated (75,000/well in a 96-well plate) and then chemical samples added for 1 h before addition of activators, SEB and TSST-1 (20 ng/mL final concentration each). Cells were incubated for 90 h. Then, Alamar Blue (20 uL/well) (Invitrogen, Cat DAL1100) was added for 6 h, and the plates were read with a fluorescence microplate reader at 546/580 nm (excitation/emission). For PBMC proliferation, cells were plated and activated as above but incubated for only 16 h prior to addition of Alamar Blue. Plates were read after 6 h.
For the compound `O=C(O)C(F)(F)C(F)(F)C(F)(F)C(F)(F)C(F)(F)C(F)(F)F`, the outcome was inactive. Turning to `COP(=S)(OC)Oc1cc(Cl)c(Cl)cc1Cl`, the AC50 was 4.59 µM (active). Turning to `CCCCCCCCC(=O)NCc1ccc(O)c(OC)c1`, the result was inactive. For `Oc1c(I)cc(I)cc1I`, the half-maximal activity concentration (AC50) is 3.55 µM (active). For `O=C(O)CCC(F)(C(F)(F)F)C(F)(F)F`, the result was inactive.

Turning to `ClC(Cl)=C(Cl)C(Cl)=C(Cl)Cl`, the AC50 is 15.1 µM (active).

Consider `O=Cc1cccc(Oc2ccccc2)c1`, for which the result was inactive. Same read-out and setting: the value for `COC[C@H](C)N(C(=O)CCl)c1c(C)csc1C` was “inactive”; that for `O=S(=O)(c1ccc(Cl)cc1)c1ccc(Cl)cc1` was “inactive”; that for `CC(=O)C(Cl)C(=O)N(C)C` (stereo unspecified) was “inactive”. Same read-out and setting: the value for `OCc1ccco1` was “inactive”.

For the compound `BrCCBr`, the result was inactive. With `O=C(OC1CCCCC1)c1ccccc1C(=O)OC1CCCCC1`, the AC50 is 5.72 µM (active). As for `CCSC(C)CC1CC(=O)C(C(CC)=NOC/C=C/Cl)=C(O)C1` (stereo unspecified), the outcome was inactive. On the same count and under the same terms, the value for `COP(=S)(OC)Oc1ccc(S(=O)(=O)N(C)C)cc1` was “inactive”; that for `Oc1ccc(-c2ccccc2)cc1` was “inactive”. Regarding `Nc1ccc(-c2ccc(N)c(Cl)c2)cc1Cl`, the AC50 was 2.04 µM (active). As to `C(=NC1CCCCC1)=NC1CCCCC1`, the AC50 was 33.1 µM (active). Regarding `COc1cc(OC)nc(NC(=O)NS(=O)(=O)c2ncccc2C(=O)N(C)C)n1`, the outcome was inactive. Turning to `ClC1=C(Cl)[C@]2(Cl)[C@H]3[C@H]([C@H]4C=C[C@H]3C4)[C@@]1(Cl)C2(Cl)Cl`, the half-maximal activity concentration (AC50) was 2.92 µM (active). As for `CCNc1nc(NC(C)(C)C)nc(SC)n1`, the result was inactive. For the compound `Nc1cccc2ccccc12`, the AC50 is 11.4 µM (active). Take `CC(C)c1ccc(CO)cc1`: the outcome was inactive. For the compound `CCCCC(CC)CO[N+](=O)[O-]` (stereo unspecified), the result was inactive. Same read-out and setting: the value for `NC(=S)Nc1ccccc1` was “inactive”; that for `CCOC(=O)/C=C(C)/C=C/C[C@@H](C)CCCC(C)C` was “inactive”. Regarding `O=C(O)C(F)(F)C(F)(F)C(F)(F)C(F)(F)C(F)(F)C(F)(F)C(F)(F)C(F)(F)C(F)(F)C(F)(F)F`, the AC50 is 6.34 µM (active) and 6.43 µM (active).

On to `CC1(C)Cc2cccc(O)c2O1`, for which the result was inactive.

For `CCOP(=S)(OCC)SCCS(=O)(=O)CC`, the outcome was inactive. As for `COP(=S)(OC)Oc1c(Cl)cc(C)cc1Cl`, the result was inactive. Same read-out and setting: the value for `CCOP(=S)(OCC)Oc1ccc(S(C)=O)cc1` (stereo unspecified) was “inactive”; that for `Nc1ncc([N+](=O)[O-])s1` was “inactive”. Regarding `COP(=S)(OC)Oc1ccc(Sc2ccc(OP(=S)(OC)OC)cc2)cc1`, the AC50 was 20 µM (active). Consider `O=[N+]([O-])c1ccc2c3c(cccc13)CC2`, for which the outcome was inactive. As for `COC(=O)c1sccc1S(=O)(=O)NC(=O)Nc1nc(C)nc(OC)n1`, the outcome was inactive.

As for `CC(C)CCCCCCOC(=O)c1ccccc1C(=O)OCCCCCCC(C)C`, the outcome was inactive.
